# Only some compounds are listed: those with a hit (about 3.5% of all), similar ones and a draw of the others.
# Rv3671c inh: Rv3671c (M. tuberculosis) protease inhibition; 320,000 tested, 0.048% active; P9WHR9; inhibition, % at 5.96 µM; AID 2606; in the data active = inhibition above about 38%;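 also: extracellular domain of Rv3671c used as enzyme; 0% = enzyme with DMSO and 100% = no enzyme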
# Target sequence (P9WHR9 whole entry, looked up, the tested form may be a part): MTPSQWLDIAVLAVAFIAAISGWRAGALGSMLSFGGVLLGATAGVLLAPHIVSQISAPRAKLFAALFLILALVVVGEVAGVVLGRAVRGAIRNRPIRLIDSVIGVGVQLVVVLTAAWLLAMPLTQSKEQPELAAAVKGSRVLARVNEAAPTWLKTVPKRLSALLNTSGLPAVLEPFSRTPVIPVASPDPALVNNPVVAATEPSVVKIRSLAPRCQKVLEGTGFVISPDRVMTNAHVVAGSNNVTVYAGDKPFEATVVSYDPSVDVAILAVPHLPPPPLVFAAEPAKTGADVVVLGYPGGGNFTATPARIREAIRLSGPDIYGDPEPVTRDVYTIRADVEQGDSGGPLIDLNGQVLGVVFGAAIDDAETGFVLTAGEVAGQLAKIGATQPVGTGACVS
# Mtb bLac sens: beta-lactam sensitization of Mtb H37Rv; 330,000 tested, 0.27% active; inhibition, % at 25 µM; M. tuberculosis H37Rv growth with meropenem, percent inhibition; call rule not given here;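 also: growth measured after seven days incubation then overnight dye step; 0% = bacteria only wells and 100% = bacteria with antibiotic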
# UGM FP inh: Mtb UDP-galactopyranose mutase inhibition | purified UGM, fluorescence polarization probe displacement | 320,000 tested, 0.06% active | AID 504406 | inhibition, % at 10 µM | P9WIQ1; in the data active = inhibition above about 10%, passing the limit was not always enough
# Mtb FBA inh: Mtb fructose-bisphosphate aldolase inhibition | AID 588726 | inhibition, % at 1 µM | 360,000 tested, 2.3% active | purified M. tuberculosis FBA, fluorescence read-out; in the data active = inhibition above about 27%;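 also: 0% = vehicle and 100% = reference inhibitor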
# GDH-TPI counter: counter-screen for M. tuberculosis FBA inhibitors: GDH-TPI coupled enzymes; AID 588335; inhibition, % at 4.8 µM; GDH-TPI coupled enzyme counterscreen, NADH absorbance; 360,000 tested, 1.2% active; in the data active = inhibition above about 30%;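 also: 0% = DMSO wells and 100% = wells lacking the enzyme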
# Numbers without * were called inactive; ? = inconclusive; . = not tested or not shown; + = active, no number.
SMILES,Rv3671c inh,Mtb bLac sens,UGM FP inh,Mtb FBA inh,GDH-TPI counter
O=C(NC1CC2CCCC(C1)N2CC(=O)N1CCCc2ccccc21)C1CCCCC1 (stereo not drawn),-16,-11,1,191*,10
CC(=O)c1ccc(-c2ccc(C(=O)N3CCN(c4ccc(F)cc4)CC3)o2)cc1,-3,4,1,2,22
N#Cc1c(-c2ccc(F)cc2)cc(-c2cccnc2)nc1N,-2,?,-2,24,-17
COc1ccc(/C=C(\NC(=O)c2ccccc2Cl)C(=O)NCCCC(=O)O)cc1,.,.,.,-1,2
COc1ccc(N2CCN(c3ncnc4c3[nH]c3ccccc34)CC2)cc1,1,-8,0,0,3
CCC1OC23CCCCC2C(C#N)(C(=N)O3)C1(C#N)C#N (stereo not drawn),7,-9,7,58*,13
Cc1onc(-c2ccccc2)c1C(=O)N/N=C/c1ccc([N+](=O)[O-])c(O)c1,-5,10,3,-4,19
COc1ccc(S(=O)(=O)NCC2CCC(C(=O)NCc3ccc(F)cc3)CC2)cc1 (stereo not drawn),2,-2,-2,-3,-1
Nc1ccc(Cl)c(-c2nc3ncccc3o2)c1,-10,-17,1,1,12
COc1cc2c(cc1OC)CN(CC(=O)Nc1ccccc1SC)CC2,6,-4,-2,1,-1
CC(=C/c1ccco1)/C=N/NC(=O)Cc1cccn1C,11,2,2,-1,25
CSc1ccc(/C=C/C(=O)NC(=O)c2ccccc2O)cc1,1,18,4,3,29
CCOc1ccc(/C=N/NC(=O)c2ccc(Cn3cc([N+](=O)[O-])cn3)o2)cc1,-2,-3,-3,-5,42*
CCOc1c2ccc(C(=O)NCc3ccccc3OC)cc2nn1CC,6,12,-1,47*,-1
CN(C)c1ccc(/C=N/N(CCC#N)C2=NS(=O)(=O)c3ccccc32)cc1,6,-2,1,-4,8
COc1ccc(/C=N/NC(=O)c2nc(-c3ccccc3)cc(-c3ccccc3)n2)cc1,-36,56,-6,1,32*
COc1ccc(-c2cc3ncnc(Cl)c3s2)cc1,0,51,1,+,16
COc1cc2c(cc1/C=C/C(=O)O)OC(C)C2 (stereo not drawn),-4,13,3,+,4
C=CCNc1oc(-c2cccs2)nc1C#N,1,-10,4,+,28
COc1ccc(-c2nnc3ccc(SCC(=O)NCC4CCCO4)nn23)cc1 (stereo not drawn),-5,1,1,2,1
COc1ccc(/C=N/NC(=O)c2cccc(NC(=O)c3ccccc3Cl)c2)c(OC)c1,-25,3,1,2,31*
COc1ccc(Cn2c(O)c(/C=N/NC(=O)c3ccncc3)c(=O)[nH]c2=O)cc1,14,100,1,2,42*
O=C1/C(=C/c2cccnc2)Oc2cc(OS(=O)(=O)c3ccccc3)ccc21,0,99,0,4,46*
COc1cc(/C=N\Nc2nc3ccccc3[nH]2)cc(OC)c1OC,7,-6,2,2,36*
COc1ccccc1CCC(=O)OCC(=O)Nc1ccc2[nH]c(=O)[nH]c2c1,3,-2,-1,4,2
SMILES,Rv3671c inh,Mtb bLac sens,UGM FP inh,Mtb FBA inh,GDH-TPI counter
COc1ccc(CC(=O)Nc2cc(S(C)(=O)=O)ccc2Cl)cc1S(=O)(=O)N1CCOCC1,.,.,.,2,0
Cc1cccc(-c2nnc(SCC(=O)Nc3ncccn3)n2C)c1,-1,-4,0,3,1
Cc1cc(C)n2nc(CC(=O)NNC(=O)c3ccccc3Cl)nc2n1,-2,-1,1,3,7
CC(C)c1ccc2[nH]c3c(c2c1)CCC/C3=N\NC(=O)c1ccncc1,6,98,0,5,16
COc1cc(NC(=O)CCn2c(=S)[nH]c3ccccc3c2=O)cc(OC)c1OC,.,.,.,-2,-7
CCOc1cc(C(=O)N2CCN(c3ccc(C(C)=O)cc3)CC2)cc(OCC)c1OCC,-1,99,-3,1,31*
CN(C)N=Nc1nc2c(c(=O)n(C)c(=O)n2C)n1CC1CO1 (stereo not drawn),-4,0,1,-2,35*
COc1ccc(NC(=O)CSc2ccc(-c3cccnc3)nn2)c(OC)c1,3,7,-1,-2,8
Cc1ccc(/C=N/NC(=O)c2nnn(-c3nonc3N)c2CSc2ccccc2)o1,-8,-2,-1,1,40*
CCOc1cc(/C=N/NC(=O)c2cc(-c3cccc(OC)c3)nc3ccccc23)ccc1O,-27,0,-2,0,37*
COc1cccc(C(=O)NCC(=O)N2CCC3(CC2)NCCc2[nH]cnc23)c1OC,3,-2,-2,7,51*
CCOCCn1c(=NC(=O)c2cc3ccccc3oc2=O)sc2cc(S(N)(=O)=O)ccc21,-5,7,-2,-1,46*
COc1ccc(-c2nc(C#N)c(NC(C)c3ccccc3)o2)cc1OC (stereo not drawn),3,69,0,144*,13
Cc1onc(-c2ccccc2)c1C(=O)N/N=C/c1ccc(O)c([N+](=O)[O-])c1,.,0,2,-7,35*
Cc1cc2oc3cc(NCCC4CCCN4C)ccc3c(=O)c2cc1C (stereo not drawn),-2,34,3,+,23
CCOc1ccc(NC(=O)CN(C)C(=O)c2ccc3nc(CC)c(CC)nc3c2)cc1OCC,2,1,0,-2,1
COCCCNc1nc2nonc2nc1N1C[C@H]2CC[C@H]1C2,5,1,-1,4,16
COc1ccccc1NC(=O)C1CCN(S(=O)(=O)c2cccs2)CC1,4,-2,17*,1,8
C(=NN=C(NN=Cc1cccs1)NN=Cc1cccs1)c1cccs1,.,.,.,2,44*
O=C1C2CCCN2C(=S)N1c1cc(Cl)ccc1Cl (stereo not drawn),.,.,.,-5,-5
O=C(CSc1nc2ccccc2s1)c1ccc(O)cc1O,-27,0,0,-1,24
Cc1cc(N/N=C/c2ccccc2O)nc(N2CCOCC2)n1,1,4,3,4,64*
COc1ccc(/C=C/C(=O)Nc2cccc(S(=O)(=O)NC3=NCCCCC3)c2)cc1,-9,-3,-1,6,51*
COc1ccccc1CCn1c(N)c(C#N)c2nc3ccccc3nc21,-39,5,1,+,27
CCCc1cc(C(=O)OCC(=O)N(CCC)c2c(N)n(Cc3ccccc3)c(=O)[nH]c2=O)sc1C,-16,-5,-2,0,2

# Bioassay records as filed in PubChem BioAssay.
